Screening results: PubChem, National Center for Advancing Translational Sciences (NCATS)
In the library only some 20% were active in any assay of this set; here they are far more common.
Pf growth 96h: Primary qHTS for delayed death inhibitors of the malarial parasite plastid, 96 hour incubation; P. falciparum luciferase reporter growth, 96 h; Potency, µM (doses to about 28.7 µM), inactives show at the top dose activity change, negative = inhibition, usual class: inhibitors; 320,000 compounds, 6.9% hits; AID 504834, 2011; also: potency is read from the fitted curve at half-maximal effect; % is scaled to controls: 0 for no effect and ±100 for the full control effect
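Parasite growth measured via integrated firefly luciferase reporter in P. falciparum. Infected erythrocytes at 2% hematocrit, 0.05% parasitemia final were treated 96 hours at 37 C under 5% CO2, and luminescence was read.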
Pf growth 48h: Primary qHTS for delayed death inhibitors of the malarial parasite plastid, 48 hour incubation | P. falciparum luciferase growth in erythrocytes, 48 h | AID 504832, 2011 | Potency, µM (titrated, usually from 28.7 µM), without a hit: top-dose activity change, negative = inhibition, hits mostly inhibitors | 310,000 compounds, 5.9% hits; also: potency is read from the fitted curve at half-maximal effect; % is scaled to controls: 0 for no effect and ±100 for the full control effect
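Growth was read as firefly luciferase luminescence after a 48 h, 37 C, 5% CO2 exposure of compounds to reporter-bearing P. falciparum cultures (0.1% parasitemia, 2% hematocrit final) in Albumax-supplemented RPMI 1640.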
Shiga toxin inh: A qHTS for Small Molecule Inhibitors of Shiga Toxin. Vero cells, Shiga toxin protein synthesis inhibition reporter. inhibition, % at 38.7 µM. 290,000 compounds, 9.2% hits. AID 2315, 2010; in the data active = inhibition mostly above about 28%, no sharp cut-off; inactive = mostly below about 43%; also: 0% is about no effect
Cycloheximide cs: Cycloheximide Counterscreen for Small Molecule Inhibitors of Shiga Toxin. AID 2314, 2010. cell reporter, cycloheximide protein synthesis inhibition counterscreen. max response, %. 300,000 compounds, 12% hits; in the data active = max response mostly above about 13%, no sharp cut-off; inactive = mostly below about 14%; also: read at 38.3 µM for the half of the compounds with a filed dose; 0% is about no effect
HCMV antiviral: qHTS Assay for inhibitors of the human cytomegalovirus (HCMV); AID 1259415, 2018; activity change, negative = inhibition, % at 57.5 µM; 410,000 compounds, 4.5% hits; HFF cells, HCMV-luciferase reporter, 72 h; hits give low values; in the data active = activity change below about -60%; inconclusive = no clear call, values can overlap the other calls; inactive = above about -39%; also: % is scaled to controls: 0 for no effect and ±100 for the full control effect
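Screen run at 2 compound doses on HFFs infected with reporter HCMV, MOI 1 PFU/cell. Luciferase activity from cell lysates at 72 h post infection gave inhibition relative to buffer-only and Salinomycin wells.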
* marks the source's active call; other numbers are inactive results; [ ] = dose if it differs, or a comment. Unless noted, calls follow the shape of the dose curve; as a rule, active = well fitted inhibition curve with a large enough effect; inconclusive = small, poorly fitted or top-dose-only effect, or another doubt; inactive = no such curve, though single readings can be large or run the other way.

For CCCNC(=O)c1c(N)n(-c2ccc3c(c2)OCO3)c2nc3ccccc3nc12 the results were Pf growth 96h 4.1µM*, Pf growth 48h 8.3µM*, Shiga toxin inh 30, Cycloheximide cs 7 and HCMV antiviral 27.
Screening O=c1[nH]c2ccccc2nc1-c1ccc(Cl)cc1 returned Pf growth 96h 85%, Pf growth 48h 61%, Shiga toxin inh 52*, Cycloheximide cs 18* and HCMV antiviral 98.
`COCCNc1cc(C)nc2c(-c3ccccc3OC)c(C)nn12` gave Pf growth 96h 2.3µM*, Pf growth 48h -2%, Shiga toxin inh -11, Cycloheximide cs -1 and HCMV antiviral inconclusive.
CCOC(=O)COc1ccc(S(=O)(=O)Nc2ccc3c(c2)OCCO3)cc1 was read as Pf growth 48h 22%, Shiga toxin inh 16, Cycloheximide cs 18* and HCMV antiviral 27.
`O=C(OCc1ccc(F)cc1)c1ccc2ccccc2n1` gave Pf growth 96h 0%, Pf growth 48h 18%, Shiga toxin inh 46*, Cycloheximide cs 25* and HCMV antiviral 2.
`CCOC(=O)c1ccc(NC(=O)c2cccc(S(=O)(=O)N3CCOCC3)c2)cc1` gave Pf growth 96h 4%, Pf growth 48h 6.6µM*, Shiga toxin inh -1, Cycloheximide cs -8 and HCMV antiviral -23.
CC1=C/C(=C\c2ccc(Br)o2)C(=O)O1 was read as Pf growth 96h 17%, Pf growth 48h -3%, Shiga toxin inh -6, Cycloheximide cs 0 and HCMV antiviral -32.
For CN(C(=O)CSc1cn(CC(=O)N2CCCCC2)c2ccccc12)c1ccccc1 the results were HCMV antiviral -5.
`CCOC(=O)C1=C(C)NC(=O)NC1c1ccc(N2CCC(c3ccccc3)=N2)cc1` (centres undefined) gave Pf growth 96h -55%, Pf growth 48h inconclusive, Shiga toxin inh 26*, Cycloheximide cs 11* and HCMV antiviral -30.
CC[C@H](C)[C@H](NC(=O)[C@H](Cc1ccc(O)cc1)NC(=O)[C@H](Cc1cnc[nH]1)NC(=O)[C@H](CCCNC(=N)N)NC(=O)[C@H](CC(C)C)NC(=O)[C@H](C)NC(=O)[C@H](CO)NC(=O)[C@H](Cc1ccc(O)cc1)NC(=O)[C@H](Cc1ccc(O)cc1)NC(=O)[C@H](CCCNC(=N)N)NC(=O)[C@H](C)NC(=O)[C@H](CCSC)NC(=O)[C@H](CC(=O)O)NC(=O)[C@H](CCC(=O)O)NC(=O)[C@H](C)NC(=O)[C@@H]1CCCN1C(=O)[C@H](C)NC(=O)[C@H](CC(=O)O)NC(=O)[C@H](CCC(=O)O)NC(=O)CNC(=O)[C@@H]1CCCN1C(=O)[C@H](CC(N)=O)NC(=O)[C@H](CC(=O)O)NC(=O)[C@@H]1CCCN1C(=O)[C@H](CCCCN)NC(=O)[C@H](CO)NC(=O)[C@@H]1CCCN1C(=O)[C@@H](N)Cc1ccc(O)cc1)C(=O)N[C@@H](CC(N)=O)C(=O)N[C@@H](CC(C)C)C(=O)N[C@@H](CC(C)C)C(=O)N[C@H](C(=O)N[C@@H](CCCNC(=N)N)C(=O)N1CCC[C@H]1C(=O)N[C@@H](CCCNC(=N)N)C(=O)N[C@@H](Cc1ccc(O)cc1)C(N)=O)[C@@H](C)O was read as Shiga toxin inh 17 and Cycloheximide cs 8.
`Cc1c(C(=O)NCCc2ccccc2)cccc1-n1cnc2cccnc21` gave HCMV antiviral 0.
Screening O=C(O)c1cccc(NC(=O)c2ccc(S(=O)(=O)c3ccccc3)cc2)c1 returned Pf growth 96h 12µM*, Pf growth 48h 46%, Shiga toxin inh -7, Cycloheximide cs -2 and HCMV antiviral 21.
O=C1c2ccccc2C(=O)N1OCc1c(F)cccc1Cl was read as Pf growth 96h 33%, Pf growth 48h 26%, Shiga toxin inh 17, Cycloheximide cs 22* and HCMV antiviral inconclusive.
`O=C(NCC1CCCO1)C1CC(=O)N(c2cccc(Cl)c2)C1` (centres undefined) gave Pf growth 96h 31%, Pf growth 48h 30%, Shiga toxin inh -5, Cycloheximide cs -1 and HCMV antiviral -33.
Screening Cc1ccc(C(=O)N2CCN(c3ccc(NC(=O)c4ccc(Br)o4)cc3)CC2)cc1 returned Pf growth 48h 10µM*, Shiga toxin inh -24, Cycloheximide cs -3 and HCMV antiviral inconclusive.
`C=CCN(CC=C)CCOc1cc(C)ccc1[N+](=O)[O-]` gave Pf growth 96h 28%, Pf growth 48h 20%[5.75 µM], Shiga toxin inh 40*, Cycloheximide cs 18* and HCMV antiviral -4.
Screening CC(C)c1ccc(NC(=S)NCc2ccc3c(c2)OCO3)cc1 returned Pf growth 96h -30%, Pf growth 48h -17%, Shiga toxin inh 36, Cycloheximide cs 12 and HCMV antiviral 14.
Screening F/C(COc1ccc2c(c1)[nH]c1ccccc12)=C1/CN2CCC1CC2 returned Pf growth 96h 11µM*, Pf growth 48h inconclusive, Shiga toxin inh 57* and Cycloheximide cs 36*.
`C/C(=N/NC(=O)C1CC1(c1ccccc1)c1ccccc1)c1cccs1` (centres undefined) gave Pf growth 96h inconclusive, Pf growth 48h inconclusive, Shiga toxin inh -1, Cycloheximide cs -1 and HCMV antiviral -28.
Cc1[nH]c2ccccc2c1SCc1nnc(SCc2ccccc2)n1C was read as Pf growth 96h inconclusive, Pf growth 48h inconclusive, Shiga toxin inh -4, Cycloheximide cs 1 and HCMV antiviral -33.
`c1ccc2cc(OCc3nc4ccccc4[nH]3)ccc2c1` gave Pf growth 96h -19%, Pf growth 48h 308%, Shiga toxin inh 108*, Cycloheximide cs 49* and HCMV antiviral 2.
CC1CCCN(C(=O)C2CC(=O)N(c3ccc(Cl)cc3)C2)C1 (centres undefined) was read as Pf growth 96h inconclusive, Pf growth 48h 9%, Shiga toxin inh 17, Cycloheximide cs 7 and HCMV antiviral 5.
COc1ccc(OCCCC(=O)NCCc2nc3ccccc3[nH]2)cc1 was read as Pf growth 96h 85%, Pf growth 48h inconclusive, Shiga toxin inh -6, Cycloheximide cs -3 and HCMV antiviral inconclusive.
For CN1CCN(C(=O)c2ccc3c(c2)NC(=O)/C(=C/c2ccccc2)S3)CC1 the results were Pf growth 96h inconclusive, Pf growth 48h inconclusive, Shiga toxin inh -4, Cycloheximide cs 6 and HCMV antiviral -69*.
Screening COc1cc(CNCCc2ccc(S(N)(=O)=O)cc2)ccc1OCc1ccc(Cl)cc1 returned Pf growth 96h 6.6µM*, Pf growth 48h 8.3µM*, Shiga toxin inh 11, Cycloheximide cs -4 and HCMV antiviral -93*.
Screening CCCC(=O)Nc1ccc(-c2csc(N/N=C\c3ccncc3)n2)cc1 returned Pf growth 96h inconclusive, Pf growth 48h 8.3µM*, Shiga toxin inh 30, Cycloheximide cs 31* and HCMV antiviral inconclusive.
`S=c1nc(-c2ccccc2)[nH]c2ccccc12` gave Pf growth 96h inconclusive, Pf growth 48h -12%, Shiga toxin inh -11, Cycloheximide cs 15 and HCMV antiviral -15.
O=C(CSc1ccc(-c2cccs2)nn1)Nc1ccccc1 was read as Pf growth 96h 1%, Pf growth 48h 10%, Shiga toxin inh 49, Cycloheximide cs 14 and HCMV antiviral -15.
Cc1ccc(C)c(OCCC(=O)OC(C)C(=O)Nc2c(C)n(C)n(-c3ccccc3)c2=O)c1 (centres undefined) was read as Pf growth 96h 13%, Pf growth 48h -3% and HCMV antiviral -17.
Screening CC(C)CN1C(=O)CSCC1(C)C(=O)NCc1ccccc1 (centres undefined) returned HCMV antiviral -15.
`Cc1cc(C)cc(C(=O)Nc2nc3ccccc3[nH]2)c1` gave Pf growth 96h inconclusive, Pf growth 48h inconclusive, Shiga toxin inh 121*, Cycloheximide cs 35* and HCMV antiviral 37.
Screening Nc1cc(N)nc(SCC(=O)c2ccccc2)n1 returned Pf growth 96h inconclusive, Pf growth 48h 19%, Shiga toxin inh 12, Cycloheximide cs 40* and HCMV antiviral 80.
